Results filed as inconclusive are left out. Calls of active or inactive are those of the source. Calls follow the shape of the dose curve; as a rule, active = well fitted inhibition curve with a large enough effect; inconclusive = small, poorly fitted or top-dose-only effect; inactive = flat fitted curve, though single readings scatter.
What was measured:
[1] = biological target: Glutathione peroxidase 1 (Homo sapiens) (UniProt P07203); test: Primary qHTS Assay for Inhibitors of Recombinant Selenoprotein Glutathione Peroxidase 1 (GPX1) (AID 1845191); details: recombinant GPX1, GR-coupled NADPH fluorescence, 15 min; series mostly up to 48.8 µM; also: nearly all actives have a fitted effect of over 65% in size; as to activity, negative = inhibition: % is scaled to controls: 0 for no effect and ±100 for the full control effect
Glutathione peroxidase 1 (Homo sapiens), sequence (P07203 whole entry, looked up): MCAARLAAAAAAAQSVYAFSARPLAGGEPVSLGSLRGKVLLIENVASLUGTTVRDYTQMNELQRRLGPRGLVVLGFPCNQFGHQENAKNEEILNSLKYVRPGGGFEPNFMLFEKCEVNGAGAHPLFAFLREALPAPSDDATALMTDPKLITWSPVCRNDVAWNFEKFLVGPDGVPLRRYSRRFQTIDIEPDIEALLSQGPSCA
In short: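 NADPH consumption tracked by fluorescence at 340/450 nm between t=0 and t=15 min, room temperature. Final mix: 10 nM GPX1, 100 nM glutathione reductase, 1 mM GSH, 0.5 mM NADPH, 0.5 mM cumene hydroperoxide, 0.01% BSA; 30 min compound–enzyme preincubation.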

[2] = biological target: Phospholipid hydroperoxide glutathione peroxidase GPX4 (Homo sapiens) (UniProt P36969); test: Primary qHTS Assay for Inhibitors of Recombinant Selenoprotein Glutathione Peroxidase 4 (GPX4) (AID 1845192); details: recombinant GPX4, GR-coupled NADPH fluorescence, 15 min; series mostly up to 50 µM; also: nearly all actives have a fitted effect of over 65% in size; as to activity change, negative = inhibition: % is scaled to controls: 0 for no effect and ±100 for the full control effect
Phospholipid hydroperoxide glutathione peroxidase GPX4 (Homo sapiens), sequence (P36969 whole entry, looked up): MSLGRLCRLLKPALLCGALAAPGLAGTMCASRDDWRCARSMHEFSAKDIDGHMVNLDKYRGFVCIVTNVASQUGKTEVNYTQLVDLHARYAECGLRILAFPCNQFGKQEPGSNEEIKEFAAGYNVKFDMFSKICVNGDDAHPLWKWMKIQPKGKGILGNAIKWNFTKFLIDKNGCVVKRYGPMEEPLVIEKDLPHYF
In short: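 NADPH consumption followed by fluorescence at 340/450 nm, t=0 and after 15 min at room temperature. Reaction started with cumene hydroperoxide (0.5 mM final) after 30 min compound–GPX4 preincubation; final 200 nM GPX4, 100 nM GR, 1 mM GSH, 0.5 mM NADPH.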

[3] = biological target: Luciferin 4-monooxygenase (Photinus pyralis) (UniProt P08659); test: Primary firefly luciferase (FLuc) qHTS assay for identification of artifact compounds. (AID 1845220); details: purified firefly luciferase, luminescence, 5 min; series mostly up to 54.1 µM; also: nearly all actives have a fitted effect of over 60% in size;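 as to activity change, negative = inhibition: plate controls were DMSO vehicle for no effect and no enzyme for full effect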
In short: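 Cell-free, 1536-well qHTS. Buffer pH 7.6 with 0.01% Tween-20 and 0.05% BSA; 10 uM D-luciferin, 10 uM ATP; 10 nM P. pyralis luciferase; luminescence after 5 min.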

CC(C)=CC/C=C(/C)[C@H]1CC[C@]2(C)[C@@H]1[C@H](O)CC1[C@@]3(C)CC[C@H](O)C(C)(C)[C@@H]3[C@@H](O[C@@H]3O[C@H](CO)[C@@H](O)[C@H](O)[C@H]3O[C@@H]3O[C@@H](C)[C@H](O)[C@@H](O)[C@H]3O)C[C@]12C (some centres undefined)
inactive: Potency [1] | Potency [2] | Potency [3]

COc1ccc(/C=C/C(=O)O[C@@H]2[C@@H](O)[C@H](C)O[C@@H](OC3C4C=COC(O[C@@H]5O[C@H](CO)[C@@H](O)[C@H](O)[C@H]5O)C4C4(CO)OC34)[C@@H]2O)cc1OC (some centres undefined)
inactive: Potency [1] | Potency [2] | Potency [3]

C=C(C(=O)O)C1CCC(C)C2CCC(=O)OC2(C)C1 (centres undefined)
inactive: Potency [1] | Potency [2] | Potency [3]

COC(=O)[C@H](CC1C=NC=N1)NCC12CC3CC(CC(C3)C1)C2 (some centres undefined)
inactive: Potency [1] | Potency [2] | Potency [3]

C=C1CC[C@@H]2[C@](C)(CO[C@@H]3O[C@H](CO)[C@@H](O)[C@H](O)[C@H]3O)CCC[C@@]2(C)[C@@H]1CCC1=CCOC1=O
inactive: Potency [1] | Potency [2] | Potency [3]

O=C(OCc1cccc(O)c1O[C@@H]1O[C@H](CO)[C@@H](O)[C@H](O)[C@H]1O)C1(O)C(=O)C2C=CC1C1C=CC(=O)C(O)(C(=O)OCc3cccc(O)c3O[C@@H]3O[C@H](CO)[C@@H](O)[C@H](O)[C@H]3O)C21 (some centres undefined)
inactive: Potency [1] | Potency [2] | outcome [3] inactive [at 11.6 µM]

CC1(C)CCC[C@@]2(C)[C@H]1[C@H](O)C=C1COC(=O)[C@@]12O
inactive: Potency [1] | Potency [2] | Potency [3]

C=C1CC2C3(C)C(O)CC(=O)C(C)(C)C3C(OC(C)=O)C(OC(C)=O)C2(C)C2C(=O)OC(C)(C(=O)OC)C(=O)C12C (centres undefined)
inactive: Potency [1] | Potency [2] | Potency [3]

C=C1C[C@]23C[C@H]1CC[C@H]2[C@@]12C=C[C@H](O)[C@@](C)(C(=O)O1)[C@H]2[C@@H]3C(=O)O
inactive: Potency [1] | Potency [2] | Potency [3]

C=C(C)C1CC2(CO)C(=CC1=O)CCC(O)C2C (centres undefined)
inactive: Potency [1] | Potency [2] | Potency [3]

COC(=O)C1=C[C@@H](O)[C@@H](O)[C@H](O[C@@H]2O[C@H](COC(=O)/C=C/c3ccccc3)[C@@H](O)[C@H](O)[C@H]2O)C1
inactive: Potency [1] | Potency [2] | Potency [3]

O=C(c1ccccn1)c1cnn2c(-c3ccncc3)ccnc12
inactive: Potency [1] | Potency [2] | Potency [3]

Cc1nn(C)c(COc2ccc(N3CCN(S(=O)(=O)N(C)C)CC3)cc2)c1-c1cccc2c(CCCOc3cccc4ccccc34)c(C(=O)O)n(CCN3CCOCC3)c12
inactive: Potency [1] | Potency [2] | Potency [3]

C[C@]1(OC(=O)/C=C/c2ccccc2)C[C@H](O)[C@]2(O)C=CO[C@@H](O[C@@H]3O[C@H](CO)[C@@H](O)[C@H](O)[C@H]3O)C12 (some centres undefined)
inactive: Potency [1] | Potency [2] | Potency [3]

COc1ccc(C(O[C@@H]2O[C@H](CO)[C@@H](O)[C@H](O)[C@H]2O)C(CO)Oc2ccc(/C=C/CO)cc2OC)cc1O (some centres undefined)
inactive: Potency [1] | Potency [2] | Potency [3]

C=C1C(=O)O[C@H]2[C@H]1[C@@H](OC(=O)C(C)CO)C[C@@]1(C)[C@H](O)CCC(=O)[C@H]21 (some centres undefined)
inactive: Potency [1] | Potency [2] | Potency [3]

C=C(C(=O)OC)C1CCC2(C)C(O[C@@H]3O[C@H](CO)[C@@H](O)[C@H](O)[C@H]3O)CC(=O)C(C)C2C1O (some centres undefined)
inactive: Potency [1] | Potency [2] | Potency [3]

NC(=O)c1ccc(OCC2NC(=O)C3CCCN3C2=O)cc1 (centres undefined)
inactive: Potency [1] | Potency [2] | Potency [3]

C[C@@H]1O[C@@H](OC[C@H]2O[C@@H](OCCc3ccccc3)[C@H](O)[C@@H](O)[C@@H]2O)[C@H](O)[C@H](O)[C@H]1O
inactive: Potency [1] | Potency [2] | Potency [3]

COC(=O)[C@@]1(O)C=CC[C@@H]2[C@@]3(C)C[C@@H](c4ccoc4)OC(=O)[C@H]3CC[C@]21C
inactive: Potency [1] | Potency [2] | Potency [3]

CCC(NC(=O)CC(NC(=O)C(CO)NC(=O)C(CC)NC(=O)c1ccc[nH]1)c1ccccc1)C(=O)O (centres undefined)
inactive: Potency [1] | Potency [2] | Potency [3]

COc1c(C)c(OCC=C(C)C)cc2c1C(=O)NC2=O
inactive: Potency [1] | Potency [2] | Potency [3]

CC(=O)OCCC(C)CCC1C(C)(O)CCC2C(C)(C)CCCC21C (centres undefined)
inactive: Potency [1] | Potency [2] | Potency [3]

CC(=O)c1c(C)cc(O)cc1O[C@@H]1O[C@H](CO)[C@@H](O)[C@H](O)[C@H]1O
inactive: Potency [1] | Potency [2] | Potency [3]

O=c1ccn(C2OC(CO)C(O)C2O)c(=O)[nH]1 (centres undefined)
inactive: Potency [1] | Potency [2] | Potency [3]

C[C@@H](OC(=O)/C=C/c1ccc(O)cc1)C1=C[C@]2(C=C[C@@H]3C(C(=O)O)=CO[C@@H](O[C@@H]4O[C@H](CO[C@@H]5O[C@H](CO)[C@@H](O)[C@H](O)[C@H]5O)[C@@H](O)[C@H](O)[C@H]4O)[C@@H]32)OC1=O
inactive: Potency [1] | Potency [2] | Potency [3]

CC1=C2C3OC(=O)C(C)C3(O)CCC2(C)CCC1=O (centres undefined)
inactive: Potency [1] | Potency [2] | Potency [3]

CC/C=C\C[C@H]1C(=O)C=C[C@@H]1CCCCCCCC(=O)O
inactive: Potency [1] | Potency [2] | Potency [3]

CC1CCC2(C(=O)OC3OC(COC4OC(CO)C(O)C(O)C4O)C(O)C(O)C3O)CCC3(C)C(=CCC4C5(C)CCC(O)C(C)(C(=O)O)C5CCC43C)C2C1(C)O (centres undefined)
inactive: Potency [1] | Potency [2] | activity change, negative = inhibition [3] -4.02% [at 11.6 µM]

CC(C)CNC(=O)/C=C/CCCCc1ccc2c(c1)OCO2
inactive: Potency [1] | Potency [2] | Potency [3]

C=C1C(OC(C)=O)C(=O)C2C(C)(C)C(OC(C)=O)CCC2(C)C1CC(OC(C)=O)/C(C)=C/COC(C)=O (centres undefined)
inactive: Potency [1] | Potency [2] | Potency [3]

Cc1onc(-c2ccccc2)c1C(=O)N[C@@H]1C(=O)N2[C@@H]1SC(C)(C)[C@@H]2C(=O)O
inactive: Potency [1] | Potency [2] | Potency [3]

CC1OC(O[C@H]2[C@@H](O)C[C@@]3(C)C([C@H](O)C[C@]4(C)C3CC=C3C5CC(C)(C)CC[C@]5(C(=O)OC5OC(CO)C(O)C(O)C5OC5OCC(OC6OCC(OC7OCC(O)C(O)C7O)C(O)C6O)C(OC6OCC(O)(CO)C6O)C5O)CC[C@]34C)[C@]2(C)CO)C(O)C(O)C1O (some centres undefined)
inactive: activity, negative = inhibition [1] -3.12% [at 9.52 µM] | activity change, negative = inhibition [2] -6.84% [at 9.73 µM] | activity change, negative = inhibition [3] 2.08% [at 11.6 µM]

CC1=CC(=O)OC(C)(CC(C)(O)C(=O)O)C1 (centres undefined)
inactive: Potency [1] | Potency [2] | Potency [3]

CCC(C)(O)C(O)C(=O)OCc1ccc(O[C@@H]2O[C@H](CO)[C@@H](O)[C@H](O)[C@H]2O)cc1 (some centres undefined)
inactive: Potency [1] | Potency [2] | Potency [3]

CC(=O)NC(CCC(=O)O)C(=O)NCCc1ccc(O)cc1 (centres undefined)
inactive: Potency [1] | Potency [2] | Potency [3]

O=C(/C=C/c1ccccc1)OCC1=CC[C@@H]2C(C(=O)O)=CO[C@@H](O[C@@H]3O[C@H](CO)[C@@H](O)[C@H](O)[C@H]3O)[C@H]12
inactive: Potency [1] | Potency [2] | Potency [3]

CCOC(=O)c1ccnc(CNCC(=O)N(CC)CCN(C)C)c1
inactive: Potency [1] | Potency [2] | Potency [3]

CNc1nc(Nc2cnn([C@H]3CCN(C4COC4)C[C@@H]3F)c2Cl)ncc1C(F)(F)F
inactive: Potency [1] | Potency [2] | Potency [3]

CCC(C)/C=C(C)/C=C/C1=CC2=C(Cl)C(=O)C(C)(OC(C)=O)C(=O)C2=CN1C1CCCCN(C(CCC(N)=O)C(=O)O)C1=O (centres undefined)
inactive: Potency [1] | Potency [2] | Potency [3]

CC(=O)OC1C(O)C(C)=C(CCC(C)CC(=O)O)C2(C)CCCC(C)(C)C12 (centres undefined)
inactive: Potency [1] | Potency [2] | Potency [3]

O=C1NCc2nc3ccccc3c(=O)n2C1Cc1c[nH]c2ccccc12 (centres undefined)
inactive: Potency [1] | Potency [2] | Potency [3]

CCNC(=O)[C@H]1O[C@H](n2cnc3c(NCC(c4ccccc4)c4ccccc4)nc(C(=O)NCCNC(=O)NC4CCN(c5ccccn5)CC4)nc32)[C@H](O)[C@@H]1O
inactive: Potency [1] | Potency [2] | Potency [3]

COC1=CC(=O)C[C@@H](C)[C@]12Oc1cc(OC)cc(OC)c1C2=O
inactive: Potency [1] | Potency [2] | Potency [3]

CCC(CC)n1ccc2c(C(=O)NCc3c(C)cc(C)[nH]c3=O)cc(C#N)cc21
inactive: Potency [1] | Potency [2] | Potency [3]

C[C@@H]1O[C@@H](O[C@@H]2[C@@H](O)[C@@H](O)[C@H](O[C@@H]3[C@@H](O)[C@@H](O[C@]4(CO)O[C@H](CO)[C@@H](O)[C@@H]4OC(=O)/C=C/c4ccc(O)cc4)O[C@H](CO)[C@H]3OC(=O)/C=C/c3ccc(O)cc3)O[C@H]2C)[C@H](O)[C@H](O)[C@H]1O
inactive: Potency [1] | Potency [2] | outcome [3] inactive [at 11.6 µM]

C=C1CCC(OC(C)=O)C2(C)CC3(O)OC(=O)C(C)=C3CC12 (centres undefined)
inactive: Potency [1] | Potency [2] | Potency [3]

CC1CCC2C(C)(C)C(O)CCC2(C)C12Cc1c(O)cc3c(c1O2)CN=C3N (centres undefined)
inactive: Potency [1] | Potency [2] | Potency [3]

COC(=O)[C@H](OC(C)=O)[C@H]1C(C)(C)C(=O)[C@H]2CC3=C4CC(=O)O[C@@H](c5ccoc5)[C@]4(C)CCC3[C@@]1(C)C2=O (some centres undefined)
inactive: Potency [1] | Potency [2] | Potency [3]

CC(C)CC(=O)O[C@@H]1OC=C(CO[C@@H]2O[C@H](CO[C@@H]3O[C@H](CO)[C@@H](O)[C@H](O)[C@H]3O)[C@@H](O)[C@H](O)[C@H]2O)[C@H]2C[C@H](O)[C@@H](CO)[C@@H]12
inactive: Potency [1] | Potency [2] | Potency [3]

CC1=C2C(=O)O[C@@H](c3ccoc3)[C@]2(C)CCC1
inactive: Potency [1] | Potency [2] | Potency [3]

COc1cc(/C=C/C(=O)OC2CC3CCC2(C)C3(C)C)ccc1O (centres undefined)
inactive: Potency [1] | Potency [2] | Potency [3]

CC(=O)OCC(=O)O[C@@H]1[C@H]2[C@@H](OC(=O)c3ccccc3)[C@@H](C)C[C@]2(O)[C@H](OC(C)=O)C2(C)[C@H]3CC(C)(C)C(=O)[C@@H]3CC1(OC(C)=O)[C@@H]2OC(C)=O (some centres undefined)
inactive: Potency [1] | Potency [2] | Potency [3]
